Source: PubChem BioAssay (EPA / NIEHS)
Results filed as inconclusive are left out. Activity calls are given as the source filed them. Rule for the calls: active = hit-call score of the fitted dose curve at least 0.9, where 1 is the maximum; inconclusive = response in the unintended direction; inactive = score below 0.9.

What was measured:
[1] = system: turtle Androgen Receptor (AR), gene 101947425; experiment: ATG_trAR_XSP1: Attagene TRANS-FACTORIAL Multi-Species (XSP1) HepG2 Assay for turtle Androgen Receptor (AR) (AID 2283786)
Method: (§1) ATG_XSP1_multi-species_TRANS is a cell-based, multiplexed assay created by modifying the existing Attagene TRANS-FACTORIAL system to include a panel of nuclear receptors from some or all the following species: human (Homo sapiens), mouse (Mus musculus), frog (Xenopus laevis), zebrafish (Danio rerio), chicken (Gallus gallus), and turtle (Chrysemys picta). The ECOTOX-FACTORIAL format uses HepG2, a human liver cell line, with measurements taken at 24 hours after chemical dosing in a 24-well plate. Xsp1 included 3 nM 6-alpha-fluorotestosterone to partially stimulate the androgen receptor.ATG_trAR_XSP1 is one of 29 assay components measured or calculated from the ATG_XSP1_multi-species_TRANS assay. It is designed to make measurements of mRNA induction, a form of inducible reporter, as detected with fluorescence intensity signals by Reverse transcription polymerase chain reaction (RT-PCR) and Capillary electrophoresis technology.The assay endpoint ATG_trAR_XSP1 was analyzed in the positive analysis fitting direction relative to DMSO as the negative control and baseline of activity. Using a type of inducible reporter, measures of mRNA for gain-of-signal activity can be used to understand the reporter gene at the transcription factor-level as they relate to the gene AR. Furthermore, this assay endpoint can be referred to as a primary readout, because this assay has produced multiple assay endpoints where this one serves a reporter gene function. To generalize the intended target to other relatable targets, this assay endpoint is annotated to the nuclear receptor intended target family, where the subfamily is steroidal.
(§2) Human liver HepG2 cells are transiently transfected with multiple reporter transcription units (MRTUs) in 6-well plates using FuGene 6 reagent (Roche; 3 ml FuGene/1 mg DNA). The MRTU constructs are regulated by a cis-regulating element (promoter). […] A major difference between the CIS and TRANS system is that in CIS activities of endogenous TFs are measured, whereas the TRANS assay evaluates changes in activities of exogenous, chimeric NR-Gal4 proteins. […] At the end of 24 hour incubation, total RNA was isolated using TriZol reagent (Invitrogen). The isolated RNA is then reverse-transcribed using oligo(dT) primer and Mo-MLV reverse transcriptase (Invitrogen) with DNAse I (Ambion) treatment for 30 min. The one-tenth of the produced cDNA was amplified by PCR using Taq DNA polymerase (Invitrogen) and two reporter sequence-specific primers. The PCR products were fluorescently labeled by primer extension with 6-arboxyfluorescein (6-FAM) 5'-labeled reporter sequence-specific primer (2 min at 95 C, 20 s at 68 C and 10 min at 72 C) and these products were digested with 5U of HpaI (New England Biolabs) for 2h at 37 C. The fragments were purified using Qiaquick PCR columns (Qiagen), analyzed on an ABI 3130xL genetic analyzer (Applied Biosystems) with peak positions identified by using a set of X-rhodamine (ROX)-labeled MapMarker1000 molecular weight standards (BioVentures). The raw capillary electrophoresis data was processed using Attagraph software (Attagene).

[2] = molecular target: Estrogen receptor beta (Homo sapiens) (UniProt Q92731); experiment: ATG_hERb_XSP1: Attagene TRANS-FACTORIAL Multi-Species (XSP1) HepG2 Assay for human Estrogen Receptor (ESR2) (AID 2283788)
How it was run: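 Read-out: reporter mRNA induction by RT-PCR, HpaI digestion and capillary electrophoresis fluorescence, fitted in positive direction relative to DMSO baseline. Human liver HepG2 cells expressing ERβ-Gal4 fusion, dosed 24 h, medium containing 3 nM 6-alpha-fluorotestosterone.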

[3] = molecular target: GAL4 Transcription Factor (Internal Marker), GAL4 (gene 855828) (UniProt P04386); experiment: ATG_GAL4_XSP1: Attagene TRANS-FACTORIAL Multi-Species (XSP1) HepG2 Assay for GAL4 Transcription Factor (Internal Marker) (AID 2283789)
How it was run: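 HepG2 cells transiently transfected with multiplexed GAL4-UAS reporter units were exposed for 24 h with 3 nM 6-alpha-fluorotestosterone present. Reporter mRNA was quantified by RT-PCR, FAM labelling, HpaI digestion and capillary electrophoresis; background-control readout, gain-of-signal versus DMSO.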

[4] = ATG_M_06_XSP1: Attagene TRANS-FACTORIAL Multi-Species (XSP1) HepG2 Assay for M06 Transcription Factor (Internal Marker) (AID 2283790)
How it was run: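 Transfected HepG2 multi-reporter system treated 24 h in the presence of 3 nM 6-alpha-fluorotestosterone. The M06 internal marker transcript was quantified by RT-PCR with capillary electrophoresis as a background control, and gain of signal was scored versus DMSO.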

[5] = ATG_M_61_XSP1: Attagene TRANS-FACTORIAL Multi-Species (XSP1) HepG2 Assay for M61 Transcription Factor (Internal Marker) (AID 2283797)
How it was run: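 HepG2 cells transiently transfected with multiplexed GAL4-driven reporter units, dosed 24 h with 3 nM 6-alpha-fluorotestosterone present. Reporter mRNA quantified by RT-PCR, 6-FAM labelling, HpaI digestion and capillary electrophoresis; internal-marker background control, gain of signal versus DMSO.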

[6] = STM_H9_NormalizedViability: Cytotoxicity Assessment at 120 hours in the Stemina devTOX quickPredict H9 human embryonic stem cell (hESC)-based Assay (AID 2283784)
How it was run: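 Undifferentiated H9 hESCs kept pluripotent were exposed to compound, with media and chemical replaced every 24h. CellTiter-Fluor protease-substrate fluorescence was background-corrected and normalized per plate to the 0.1% DMSO vehicle; signal loss indicates reduced viability.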

[7] = molecular target: human Androgen Receptor (AR), AR (gene 367) (UniProt P10275); experiment: ATG_hAR_XSP1: Attagene TRANS-FACTORIAL Multi-Species (XSP1) HepG2 Assay for human Androgen Receptor (AR) (AID 2283785)
Method: as §1, with “receptor.ATG_hAR_XSP1” for “receptor.ATG_trAR_XSP1”, “ATG_hAR_XSP1” for “ATG_trAR_XSP1”, “Using a type of inducible reporter, measures of mRNA for gain-of-signal activity can be used to understand the reporter gene at the transcription factor-level as they relate to the gene AR.” left out, “To generalize the intended target to other relatable targets, this assay endpoint is annotated to the nuclear receptor intended target family, where the subfamily is steroidal.” left out

AR (gene 367) = AR (gene 367) (UniProt P10275); experiment: ACEA_AR_antagonist_80hr: ACEA Biosciences xCELLigence Real-Time Cell Analysis on Androgen Receptor Antagonism for Proliferation (AID 2283787);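 note: 22Rv1 human prostate cancer cells with growth followed by electrical impedance; hits lower the impedance growth signal relative to DMSO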
How it was run: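 Impedance readout (RT-CES), 80 h post-dose; loss-of-signal vs DMSO baseline. 22Rv1 cells in assay medium. Compounds: 8-pt 1:4 series, max 100 uM final, up to 0.5% DMSO; n = 2.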

[8] = ATG_M_19_XSP1: Attagene TRANS-FACTORIAL Multi-Species (XSP1) HepG2 Assay for M19 Transcription Factor (Internal Marker) (AID 2283798)
How it was run: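 HepG2 cells transiently transfected with multiplexed GAL4-UAS reporter units, dosed 24 h with 3 nM 6-alpha-fluorotestosterone present for partial AR stimulation. Reporter mRNA measured by RT-PCR with capillary electrophoresis; gain-of-signal fitted relative to DMSO.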

[9] = ATG_M_32_XSP1: Attagene TRANS-FACTORIAL Multi-Species (XSP1) HepG2 Assay for M32 Transcription Factor (Internal Marker) (AID 2283799)
Method: ATG_XSP1_multi-species_TRANS is a cell-based, multiplexed assay created by modifying the existing Attagene TRANS-FACTORIAL system to include a panel of nuclear receptors from some or all the following species: human (Homo sapiens), mouse (Mus musculus), frog (Xenopus laevis), zebrafish (Danio rerio), chicken (Gallus gallus), and turtle (Chrysemys picta). The ECOTOX-FACTORIAL format uses HepG2, a human liver cell line, with measurements taken at 24 hours after chemical dosing in a 24-well plate. Xsp1 included 3 nM 6-alpha-fluorotestosterone to partially stimulate the androgen receptor.ATG_M_32_XSP1 is one of 29 assay components measured or calculated from the ATG_XSP1_multi-species_TRANS assay. It is designed to make measurements of mRNA induction, a form of inducible reporter, as detected with fluorescence intensity signals by Reverse transcription polymerase chain reaction (RT-PCR) and Capillary electrophoresis technology.This assay endpoint, ATG_M_32_XSP1, was analyzed in the positive analysis fitting direction relative to DMSO as the negative control and baseline of activity. Using a type of inducible reporter, measures of mRNA for gain-of-signal activity can be used to understand the background control at the transcription factor-level as they relate to the gene. Furthermore, this assay endpoint can be referred to as a secondary readout, because this assay has produced multiple assay endpoints where this one serves a background control function. To generalize the intended target to other relatable targets, this assay endpoint is annotated to the background measurement intended target family, where the subfamily is internal marker.
as §2, with “The one-tenth of the produced cDNA was amplified by PCR using Taq DNA polymerase (Invitrogen) and two reporter sequence-specific primers. The PCR products were fluorescently labeled by primer extension with 6-arboxyfluorescein (6-FAM) 5'-labeled reporter sequence-specific primer (2 min at 95 C, 20 s at 68 C and 10 min at 72 C) and these products were digested with 5U of HpaI (New England Biolabs) for 2h at 37 C.” left out, “The raw capillary electrophoresis data was processed using Attagraph software (Attagene).” left out

Chain of Estrogen receptor beta (Homo sapiens) (Q92731 whole entry, looked up, the tested form may be a part): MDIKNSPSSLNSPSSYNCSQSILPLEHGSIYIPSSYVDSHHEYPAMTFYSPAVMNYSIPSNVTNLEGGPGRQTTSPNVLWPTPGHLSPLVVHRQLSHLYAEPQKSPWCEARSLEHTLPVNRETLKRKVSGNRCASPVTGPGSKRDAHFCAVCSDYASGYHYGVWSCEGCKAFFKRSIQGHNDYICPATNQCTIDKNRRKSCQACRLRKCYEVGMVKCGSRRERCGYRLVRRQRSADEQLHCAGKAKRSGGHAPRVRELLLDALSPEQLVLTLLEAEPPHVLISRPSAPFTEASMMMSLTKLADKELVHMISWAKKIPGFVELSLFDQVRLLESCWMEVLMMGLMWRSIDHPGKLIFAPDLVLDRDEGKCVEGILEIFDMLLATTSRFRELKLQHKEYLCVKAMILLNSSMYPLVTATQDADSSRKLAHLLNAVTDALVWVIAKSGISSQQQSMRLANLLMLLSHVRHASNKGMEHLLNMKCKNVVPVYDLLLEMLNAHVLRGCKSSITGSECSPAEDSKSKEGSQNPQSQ
Chain of AR (gene 367) (P10275 whole entry, looked up): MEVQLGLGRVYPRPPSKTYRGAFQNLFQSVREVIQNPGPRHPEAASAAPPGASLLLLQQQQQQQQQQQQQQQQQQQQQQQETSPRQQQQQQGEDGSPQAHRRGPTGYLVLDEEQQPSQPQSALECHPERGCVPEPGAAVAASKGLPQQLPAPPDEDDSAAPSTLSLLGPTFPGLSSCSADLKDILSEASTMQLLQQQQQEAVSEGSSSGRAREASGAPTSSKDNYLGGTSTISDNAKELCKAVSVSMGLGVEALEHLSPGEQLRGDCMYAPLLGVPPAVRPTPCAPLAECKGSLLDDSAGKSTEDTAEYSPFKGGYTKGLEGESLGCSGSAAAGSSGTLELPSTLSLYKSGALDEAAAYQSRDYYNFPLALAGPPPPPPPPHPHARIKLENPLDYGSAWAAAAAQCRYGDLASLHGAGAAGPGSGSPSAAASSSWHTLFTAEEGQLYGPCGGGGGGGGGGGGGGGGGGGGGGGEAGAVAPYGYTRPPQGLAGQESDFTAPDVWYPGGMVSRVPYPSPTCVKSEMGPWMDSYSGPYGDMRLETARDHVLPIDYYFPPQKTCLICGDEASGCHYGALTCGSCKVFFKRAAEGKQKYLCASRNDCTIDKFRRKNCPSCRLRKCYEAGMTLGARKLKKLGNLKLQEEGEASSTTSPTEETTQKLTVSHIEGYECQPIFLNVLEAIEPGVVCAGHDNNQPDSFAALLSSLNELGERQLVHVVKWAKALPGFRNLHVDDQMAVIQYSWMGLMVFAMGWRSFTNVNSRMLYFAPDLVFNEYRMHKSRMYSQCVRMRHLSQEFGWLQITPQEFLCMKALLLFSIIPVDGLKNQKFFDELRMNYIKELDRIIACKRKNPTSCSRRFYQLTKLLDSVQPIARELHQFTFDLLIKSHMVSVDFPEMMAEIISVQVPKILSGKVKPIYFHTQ
Chain of GAL4 Transcription Factor (Internal Marker), GAL4 (gene 855828) (P04386 whole entry, looked up, the tested form may be a part): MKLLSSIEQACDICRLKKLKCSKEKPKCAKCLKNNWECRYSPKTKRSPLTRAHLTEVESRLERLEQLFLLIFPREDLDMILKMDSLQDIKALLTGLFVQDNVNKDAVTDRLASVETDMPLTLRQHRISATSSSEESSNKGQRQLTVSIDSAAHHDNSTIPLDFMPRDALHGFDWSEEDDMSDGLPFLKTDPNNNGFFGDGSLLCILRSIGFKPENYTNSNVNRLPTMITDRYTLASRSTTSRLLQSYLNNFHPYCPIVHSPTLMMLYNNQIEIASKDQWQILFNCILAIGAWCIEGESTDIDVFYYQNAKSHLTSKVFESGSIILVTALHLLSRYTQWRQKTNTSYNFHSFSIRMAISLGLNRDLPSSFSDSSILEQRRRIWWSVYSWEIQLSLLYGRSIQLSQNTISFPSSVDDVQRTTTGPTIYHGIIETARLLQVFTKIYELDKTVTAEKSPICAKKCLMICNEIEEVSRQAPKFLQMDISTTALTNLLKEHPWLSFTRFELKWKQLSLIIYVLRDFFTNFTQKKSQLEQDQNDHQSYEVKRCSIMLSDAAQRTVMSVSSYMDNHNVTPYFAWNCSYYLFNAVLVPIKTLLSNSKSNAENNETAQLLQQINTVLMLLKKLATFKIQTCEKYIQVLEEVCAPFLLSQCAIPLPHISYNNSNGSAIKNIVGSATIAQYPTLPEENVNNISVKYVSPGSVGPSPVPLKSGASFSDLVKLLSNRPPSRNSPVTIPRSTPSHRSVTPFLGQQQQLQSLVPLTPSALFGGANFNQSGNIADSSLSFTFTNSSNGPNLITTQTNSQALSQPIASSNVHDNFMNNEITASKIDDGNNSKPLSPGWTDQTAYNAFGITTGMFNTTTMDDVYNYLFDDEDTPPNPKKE
Chain of human Androgen Receptor (AR), AR (gene 367) (P10275 whole entry, looked up): as the sequence (P10275 whole entry, looked up) above

## CC(C)Oc1cc(-n2nc(C(C)(C)C)oc2=O)c(Cl)cc1Cl
[1]
  outcome: inactive
[2]
  AC50: 100 µM (active)
[3]
  outcome: inactive
[4]
  outcome: inactive
[5]
  outcome: inactive

## CO/C=C(/C(=O)OC)c1ccccc1Oc1cc(Oc2ccccc2C#N)ncn1
[6]
  outcome: inactive
[7]
  outcome: inactive
AR (gene 367)
  AC50: 61.2 µM (active)
[2]
  outcome: inactive
[3]
  outcome: inactive
[4]
  outcome: inactive
[5]
  outcome: inactive

## CS/C(C)=N/OC(=O)N(C)SN(C)C(=O)O/N=C(\C)SC
AR (gene 367)
  AC50: 76.7 µM (active)

## C=CC1(C)OC(=O)N(c2cc(Cl)cc(Cl)c2)C1=O (configuration not stated)
[6]
  outcome: inactive
[2]
  outcome: inactive
[3]
  outcome: inactive
[4]
  outcome: inactive
[5]
  outcome: inactive
[8]
  outcome: inactive

## O=C(Nc1ccccc1)Nc1ccnc(Cl)c1
AR (gene 367)
  AC50: 33.4 µM (active)

## N#Cc1nn(-c2c(Cl)cc(C(F)(F)F)cc2Cl)c(N)c1S(=O)C(F)(F)F (configuration not stated)
[6]
  AC50: 66.1 µM (active)
AR (gene 367)
  AC50: 58 µM (active)

## CCc1nn(C)c(C(=O)NCc2ccc(C(C)(C)C)cc2)c1Cl
[6]
  AC50: 2.12 µM (active)

## N#Cc1cc(Br)c(O)c(Br)c1
AR (gene 367)
  AC50: 53.5 µM (active)

## CCNc1nc(Cl)nc(NCC)n1
[6]
  outcome: inactive

## CN(C)C(=S)SSC(=S)N(C)C
[6]
  AC50: 50 µM (active)
AR (gene 367)
  AC50: 20.6 µM (active)

## Cc1ccc(-c2c(Cl)nc(C#N)n2S(=O)(=O)N(C)C)cc1
AR (gene 367)
  AC50: 14.1 µM (active)

## CON(C)C(=O)Nc1ccc(Cl)c(Cl)c1
[6]
  outcome: inactive
[4]
  outcome: inactive
[5]
  outcome: inactive

## COP(=S)(OC)Oc1nc(Cl)c(Cl)cc1Cl
[1]
  AC50: 25.3 µM (active)
[2]
  AC50: 27.1 µM (active)
[4]
  outcome: inactive
[5]
  outcome: inactive
[8]
  outcome: inactive

## CCCCNC(=O)OCC#CI
[4]
  outcome: inactive
[5]
  outcome: inactive

## CCCCC(CC)COC(=O)c1ccccc1C(=O)OCC(CC)CCCC (configuration not stated)
[6]
  outcome: inactive
[4]
  outcome: inactive
[5]
  outcome: inactive
[8]
  outcome: inactive
[9]
  outcome: inactive

## CC1=C(C(=O)Nc2ccccc2)SCCO1
AR (gene 367)
  outcome: inactive

## OC(c1ccc(Cl)cc1)(c1cncnc1)c1ccccc1Cl (configuration not stated)
[6]
  outcome: inactive
[2]
  AC50: 1.98 µM (active)

## CCON=C(CC)C1=C(O)CC(c2c(C)cc(C)cc2C)CC1=O (configuration not stated)
AR (gene 367)
  outcome: inactive
